Laboratory results taken from PubChem BioAssay (Tox21).
Results filed as inconclusive are left out. Calls of active or inactive are those of the source. Unless noted, the call rests on the fitted dose curve; in most records, active means well fitted curve in the direction sought with a large enough effect in the repeat runs; inconclusive means weak or mixed curves; inactive means no such curve, though single readings can be large; an effect the other way counts as inactive or inconclusive.

Key:
[1] = qHTS assay to identify small molecule antagonists of the estrogen related receptor signaling pathway with the pleiotropic PPARgamma coactivator (PGC) from Tox21 10K library - cell viability counter screen (AID 1224840; active means well fitted cell-killing curve with a large enough effect in the repeat runs, not every such curve was filed as active; further: nearly all actives have a fitted effect of over 40% in size)
Method in brief: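 Cell viability is measured by CellTiter-Fluor fluorescence in PGC/ERR cells that receive compounds after a 6-hour attachment period and are then incubated 17.5 hours at 37 C.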

[2] = biological target: Thyrotropin receptor (Homo sapiens) (UniProt P16473); assay: qHTS assay to identify small molecule agonists of the thyroid stimulating hormone receptor (TSHR) signaling pathway (AID 1224843; calls by dose curve; further: nearly all actives have a fitted effect of over 45% in size)
Method in brief: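 Compounds are titrated over 15 concentrations, in triplicate, onto TSHR-HEK293 cells seeded at 800/well. Plates sit 30 min at room temperature before cAMP-d2 and anti-cAMP cryptate are added; signal is read after a further hour.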

[3] = qHTS assay to identify small molecule agonists of the hypoxia (HIF-1) signaling pathway - cell viability counter screen (AID 1224844; calls by dose curve; further: nearly all actives have a fitted effect of over 50% in size)
Method in brief: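 Viability counter screen: HRE-bla ME-180 cells plated 5 hrs before compound addition, treated 17 hrs at 37C and 5% CO2, then CellTiter-Glo added after the FRET reporter read; luminescence after 30 min.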

[4] = qHTS assay to identify small molecule agonists of H2AX (AID 1224845; active means well fitted activation curve with a large enough effect in the signal ratio in the repeat runs, not every such curve was filed as active; the % refers to the signal ratio)
Method in brief: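 Wild-type CHO-K1 cells plated overnight, then exposed 3 hr at 37C to compounds at 15 concentrations (0.76% DMSO). Lysed, then HTRF anti-pH2AX(S139)-cryptate/anti-H2AX-d2 detection after 24 hr at room temperature; emissions 665 and 620 nm.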

[5] = qHTS assay to identify small molecule agonists of the hypoxia (HIF-1) signaling pathway (AID 1224846; active means well fitted activation curve with a large enough effect in the signal ratio in the repeat runs, not every such curve was filed as active; the % refers to the signal ratio)
Method in brief: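 Agonist mode reporter screen. ME-180 cells stably expressing bla under HRE control received test compounds in DMSO for 17 hrs (37C, 5% CO2), and beta-lactamase activity was then detected with the CCF4-AM FRET substrate.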

[6] = qHTS assay to identify small molecule agonists of H2AX - cell viability counter screen (AID 1224847; calls by dose curve; further: top concentration of the series differs between compounds; nearly all actives have a fitted effect of over 30% in size)
Method in brief: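 Counter-screen for viability: CellTiter-Glo ATP luminescence read after 3 h compound treatment (15-point titration, 0.76% DMSO final) of CHO-K1 cells at 37C, with 30 min room-temperature reagent incubation.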

[7] = qHTS RealTime-Glo MT Cell Viability Assay in HepG2 cells - 24 hour (AID 1224867); further: nearly all actives have a fitted effect of over 50% in size
Method in brief: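 HepG2 cells were seeded at 600 cells/well together with NanoLuc luciferase and a cell-permeant prosubstrate, preincubated 5 h at 37 C/5% CO2, then pin-dosed with compounds in DMSO. Nonlytic luminescence from viable cells was read at each time point.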

[8] = qHTS RealTime-Glo MT Cell Viability Assay in HEK293 cells - 32 hour (AID 1224868); further: top concentration of the series differs between compounds; nearly all actives have a fitted effect of over 50% in size
Method in brief: (§1)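 HEK293 cells were seeded at 600 cells/well together with NanoLuc luciferase and cell-permeant prosubstrate, preincubated 5 h at 37 C/5% CO2, then given compound in DMSO by pintool. Luminescence from viable-cell prosubstrate reduction was read repeatedly over 40 h.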

[9] = A CellTox Green Cytotoxicity Assay to monitor cytotoxicity in HEK293 cells - 0 hour (AID 1224869); further: nearly all actives have a fitted effect of over 50% in size
Method in brief: (§2)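 Dead-cell fluorescence measured kinetically: asymmetric cyanine dye, HEK293, 600 cells/well, 5 h settle, 23 nL cpd/DMSO, 37 C, reads 0–40 h every 8 h.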

[10] = qHTS RealTime-Glo MT Cell Viability Assay in HepG2 cells - 40 hour (AID 1224870); further: nearly all actives have a fitted effect of over 50% in size
Method in brief: (§3)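 HepG2 cells mixed with RealTime-Glo MT reagents (NanoLuc plus cell-permeant prosubstrate) were seeded at 600 cells/well, incubated 5 h at 37 C/5% CO2, then pinned with compounds in DMSO; nonlytic luminescence tracked viability during 40 h treatment.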

[11] = A CellTox Green Cytotoxicity Assay to monitor cytotoxicity in HEK293 cells - 40 hour (AID 1224871); further: nearly all actives have a fitted effect of over 45% in size
Method in brief: as §2

[12] = qHTS RealTime-Glo MT Cell Viability Assay in HEK293 cells - 16 hour (AID 1224872)
Method in brief: as §1

[13] = qHTS RealTime-Glo MT Cell Viability Assay in HepG2 cells - 8 hour (AID 1224873); further: nearly all actives have a fitted effect of over 55% in size
Method in brief: as §3

[14] = qHTS RealTime-Glo MT Cell Viability Assay in HEK293 cells - 40 hour (AID 1224874); settings: RealTime-Glo luminescence; max response: stronger effect = lower value; further: nearly all actives have a fitted effect of over 50% in size
Method in brief: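 600 HEK293 cells per well, dispensed already mixed with RealTime-Glo MT reagents. Compound dosing came 5 h later. The same wells were read for luminescence at 0, 8, 16, 24, 32 and 40 h of exposure at 37 C.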

[15] = A CellTox Green Cytotoxicity Assay to monitor cytotoxicity in HEK293 cells - 24 hour (AID 1224875); further: series mostly up to about 77 µM; nearly all actives have a fitted effect of over 45% in size
Method in brief: as §2

[16] = qHTS assay to identify small molecule antagonists of the estrogen related receptor signaling pathway with the pleiotropic PPARgamma coactivator (PGC) from Tox21 10K library (AID 1224841; call rule not given here)
Method in brief: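 Cells stably carrying the PGC/ERR reporter, seeded at 2,000 per well, received pin-transferred compounds 6 h post-plating. Exposure lasted 18 h at 37 C. Signal: One-Glo luminescence.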

[17] = qHTS assay to identify small molecule agonists of the estrogen related receptor signaling pathway with the pleiotropic PPARgamma coactivator (PGC) from Tox21 10K library (AID 1224842); further: nearly all actives have a fitted effect of over 15% in size
Method in brief: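 PGC/ERR reporter cells (NTP line) were seeded 2,000 per well, rested 6 h at 37 C/5% CO2, then pin-dosed with compounds in DMSO for 18 h at 37 C; luciferase read by One-Glo luminescence after 30 min at room temperature.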

[18] = qHTS assay to identify small molecule antagonists of the estrogen related receptor (ERR) signaling pathway from Tox21 library (AID 1224848); further: nearly all actives have a fitted effect of over 50% in size
Method in brief: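 First, 2,000 ERR cells per well were plated and held 6 h at 37 C/5% CO2. Next, compounds in DMSO were pinned in and left 18 h at 37 C. Finally, ONE-Glo was added and luminescence read after 30 min at room temperature.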

[19] = qHTS assay to identify small molecule agonists of the estrogen related receptor (ERR) signaling pathway from Tox21 library (AID 1224849; calls by dose curve; further: nearly all actives have a fitted effect of over 15% in size)
Method in brief: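 Quantitative HTS in agonist format: NTP ERR cell line, compounds transferred in DMSO after 6 h plating, 18 h incubation at 37 C, ONE-Glo luminescence endpoint.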
On the % scale 0 is the no-effect control and ±100 the full control effect.

Sequence of Thyrotropin receptor (Homo sapiens) (P16473 whole entry, looked up): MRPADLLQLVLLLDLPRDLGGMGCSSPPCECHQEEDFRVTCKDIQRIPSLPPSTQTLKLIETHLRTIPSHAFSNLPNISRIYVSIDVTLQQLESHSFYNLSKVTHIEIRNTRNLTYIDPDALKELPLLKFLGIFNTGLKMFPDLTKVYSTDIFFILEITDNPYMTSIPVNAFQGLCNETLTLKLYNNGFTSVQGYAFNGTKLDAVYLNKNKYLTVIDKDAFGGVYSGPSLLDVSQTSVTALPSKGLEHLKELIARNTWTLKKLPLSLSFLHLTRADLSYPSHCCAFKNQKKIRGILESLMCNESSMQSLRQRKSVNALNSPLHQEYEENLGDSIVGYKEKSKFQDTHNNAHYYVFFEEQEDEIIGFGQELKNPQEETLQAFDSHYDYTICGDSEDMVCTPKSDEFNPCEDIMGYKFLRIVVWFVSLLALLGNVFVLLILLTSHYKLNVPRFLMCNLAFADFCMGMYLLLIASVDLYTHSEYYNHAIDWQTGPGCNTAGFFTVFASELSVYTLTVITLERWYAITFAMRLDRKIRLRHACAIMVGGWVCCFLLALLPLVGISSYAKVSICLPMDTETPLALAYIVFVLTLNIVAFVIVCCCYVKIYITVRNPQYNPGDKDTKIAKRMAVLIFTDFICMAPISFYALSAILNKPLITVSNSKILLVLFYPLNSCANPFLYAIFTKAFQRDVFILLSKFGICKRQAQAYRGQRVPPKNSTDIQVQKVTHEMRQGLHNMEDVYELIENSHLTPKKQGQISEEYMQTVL

CCCCCCCC/C=C\CCCCCCCC(=O)OC[C@@H](O)[C@H]1OC[C@H](O)[C@H]1O
inactive: outcome [1] | outcome [2] | outcome [3] | outcome [4] | outcome [5] | Potency [6] | outcome [7] | Potency [8] | Potency [9] | outcome [10] | Potency [11] | Potency [12] | outcome [13] | max response [14] 7.57% | Potency [15]

O=C(O)c1c(Cl)ccc(Cl)c1Cl
inactive: outcome [1] | outcome [2] | outcome [3] | outcome [4] | outcome [5] | Potency [6] | outcome [7] | Potency [8] | Potency [9] | outcome [10] | Potency [11] | Potency [12] | outcome [13] | max response [14] 5.49% | Potency [15]

CCCCCCCCCCCCC
inactive: outcome [1] | outcome [2] | outcome [3] | outcome [4] | outcome [5] | Potency [6] | outcome [7] | Potency [8] | Potency [9] | outcome [10] | Potency [11] | Potency [12] | outcome [13] | max response [14] 7.99% | Potency [15]

CCCOCCOCCOCCO
inactive: outcome [1] | Potency [16] | outcome [17] | outcome [4] | outcome [5] | Potency [6] | Potency [18] | outcome [19] | outcome [7] | Potency [8] | Potency [9] | outcome [10] | Potency [11] | Potency [12] | outcome [13] | max response [14] -22.3% | Potency [15]

Cc1ccccc1OCC1CO1 (stereo not drawn)
inactive: outcome [1] | Potency [16] | outcome [17] | outcome [3] | outcome [4] | Potency [6] | Potency [18] | outcome [19] | outcome [7] | Potency [8] | Potency [9] | outcome [10] | Potency [11] | Potency [12] | outcome [13] | max response [14] -1.66% | Potency [15]

COC(=O)CCC(=O)O
inactive: outcome [1] | outcome [2] | outcome [3] | outcome [4] | outcome [5] | Potency [6] | outcome [7] | Potency [8] | Potency [9] | outcome [10] | Potency [11] | Potency [12] | outcome [13] | max response [14] 8.17% | Potency [15]

Cc1oc(=O)oc1CN1CCN(c2cc3c(cc2F)c(=O)c(C(=O)O)c2n3C(C)S2)CC1 (stereo not drawn)
inactive: outcome [1] | outcome [2] | outcome [3] | outcome [4] | outcome [5] | Potency [6] | outcome [7] | Potency [8] | Potency [9] | outcome [10] | Potency [11] | Potency [12] | outcome [13] | max response [14] 5.9%
